Screening data (PubChem)
Cruzain inh noDet = inhibitors of Trypanosoma cruzi cruzain without detergent; purified cruzain, Z-FR-AMC fluorescence, no detergent; Potency, µM, most hits filed as inhibitors; 200,000 tested, 2.3% active; also: nearly all actives have a fitted effect of over 40% in size
Target sequence (P25779 123-467 limits assumed): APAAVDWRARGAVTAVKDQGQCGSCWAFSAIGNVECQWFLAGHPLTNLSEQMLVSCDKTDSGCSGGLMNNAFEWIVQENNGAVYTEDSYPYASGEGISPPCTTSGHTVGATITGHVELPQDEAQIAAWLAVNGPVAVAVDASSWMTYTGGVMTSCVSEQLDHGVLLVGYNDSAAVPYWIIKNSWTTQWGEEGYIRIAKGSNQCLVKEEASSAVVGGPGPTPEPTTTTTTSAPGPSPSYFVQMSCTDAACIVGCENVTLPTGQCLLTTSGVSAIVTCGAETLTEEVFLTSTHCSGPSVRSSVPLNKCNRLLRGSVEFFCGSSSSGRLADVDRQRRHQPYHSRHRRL
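Purified cruzain at 1.5 nM, pre-incubated 15 min with compound at room temperature in 100 mM sodium acetate pH 5.5, 5 mM DTT, 0.00005% Triton X-100. Reaction started with 2 uM Z-FR-AMC; AMC fluorescence increase over 60 s gives rate.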
Cruzain Triton = inhibitors of Trypanosoma cruzi cruzain with detergent; P25779; purified cruzain, Z-FR-AMC fluorescence, 0.01% Triton; Potency, µM, actives largely listed as inhibitors; 200,000 tested, 0.43% active; also: nearly all actives have a fitted effect of over 40% in size
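Steps: dispense cruzain (1.5 nM final) in acetate buffer pH 5.5 with DTT and 0.01% Triton X-100; pin-transfer compounds; incubate 15 min RT; add Z-FR-AMC (2 uM final); read fluorescence every 30 s, using the 60 s intensity change.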
A number is an active result; – = inactive; ? = inconclusive. An excerpt weighted towards active compounds, which were near 2.6% of everything screened. Calls follow the shape of the dose curve; as a rule, active = well fitted curve in the direction sought with a large enough effect; inconclusive = small, poorly fitted or top-dose-only effect, or another doubt; inactive = no such curve, though single readings can be large; an effect the other way counts as inactive or inconclusive.

SMILES	Cruzain inh noDet	Cruzain Triton
Cc1ccc(CN2CCSc3ccc(C(=O)Nc4ccc(F)cc4F)cc32)cc1	?	–
O=c1[nH]c(/C(Cl)=C/c2c(F)cccc2Cl)nc2cc(Cl)ccc12	?	–
CCn1nc(C)c2c(-c3ccccc3)cc(=O)n(C(C)C(=O)Nc3ccc(OC)c(OC)c3)c21 (stereo not drawn)	?	–
COc1cccc(NC(=O)CSc2nc(C)c(Cc3ccccc3)c(=O)[nH]2)c1	–	–
Cc1ccc(CNC(=O)c2cccc(-n3cnc4cccnc43)c2)cc1	–	–
CCOC(=O)c1c(NC(=O)CN2C(=O)NC3(CCC(CC)CC3)C2=O)sc(C)c1-c1ccc(C)cc1 (stereo not drawn)	20µM	–
O=c1ccc2cc(OC3OC(CO)C(O)C(O)C3O)c(O)cc2o1 (stereo not drawn)	13µM	7.9µM
O=C(CSc1nc2ccccc2n1Cc1cccc(F)c1)N1CCN(c2ccc(F)cc2)CC1	–	–
CCOC(=O)C(Cc1ccc(O)cc1)NC(=O)CNC(=O)C(CC(C)C)NC(=O)OC(C)(C)C (stereo not drawn)	10µM	13µM
COc1ccc(S(=O)(=O)NCCc2csc(-c3ccc(F)cc3)n2)cc1	–	–
CCNc1sc(C(=O)c2cccs2)c(N)c1C#N	–	–
Cc1cc(C(=O)CSc2nnc(-c3ccco3)o2)c(C)n1Cc1ccco1	–	–
CCOc1ccc(/C=C/c2nc(C#N)c(Nc3ccc(OC)cc3)o2)cc1	–	–
CCOc1ccc(NC(=O)c2oc3ccccc3c2NC(=O)c2cc(C)cc(C)c2)cc1	–	–
Cc1cccc(CSc2nc3c(c(=O)[nH]2)C(c2cccc(O)c2)CC(=O)N3)c1 (stereo not drawn)	–	–
O=C(NCc1ccccc1)C1CCN(S(=O)(=O)Cc2ccccc2)CC1	–	–
COc1ccc(Cn2c(C(=O)O)c(CNCc3ccc(C)o3)c3ccc(OC)cc32)cc1	–	–
CCc1ccccc1NC(c1nnc(-c2cccc(F)c2)o1)c1ccc(F)cc1Cl (stereo not drawn)	?	–
Cc1noc(C)c1C(=O)N1CCC2(CCCN(c3ccccn3)C2)CC1	–	–
O=S(=O)(Nc1nc2ccccc2nc1Nc1ccc2c(c1)OCCO2)c1cccs1	25µM	–
NC(=O)c1c(NC(=O)c2ccc(S(=O)(=O)N3CCOCC3)cc2)sc2c1CCCCC2	?	–
COC(=O)c1sc(NC(=O)C2c3ccccc3Oc3ccccc32)c(C(=O)OC)c1C	10µM	–
Cc1nn(Cc2c(Cl)cccc2Cl)c(C)c1NC(=O)c1sc2ccccc2c1Cl	–	–
COCCn1c(=NC(=O)c2ccc(S(=O)(=O)N3CCc4ccccc4C3)cc2)sc2cc(OC)ccc21	3.98µM	–
Cc1cccc(Cn2c(SCc3ccc(C(=O)NC4CCCCC4)cc3)nc3ccncc32)c1	–	–
SMILES	Cruzain inh noDet	Cruzain Triton
Cc1nn(-c2ccccc2)c(N2CCCC2)c1/C=C1\N=C(c2ccc(OC(C)C)cc2)OC1=O	5.01µM	1.41µM
CCN=C(NCC)SC1CC(=O)N(c2ccc(OC)cc2)C1=O (stereo not drawn)	–	–
CC(=O)Nc1ccc(NC(=O)c2ccc3c(c2)N(Cc2cccc(Cl)c2)C(=O)c2ccccc2S3=O)cc1 (stereo not drawn)	–	–
CC(=O)NC(CC(C)C)C(=O)NC(Cc1ccccc1)C(N)=O (stereo not drawn)	–	–
CCc1ccccc1NC(=O)c1ccc(NCCc2ccccc2)c([N+](=O)[O-])c1	–	–
Cc1cccc(C2=NN(c3ccc(Br)cc3)[C@@H](C(=O)N3CCOC3=O)[C@@H]2C)c1	28µM	–
N#Cc1c(C(F)(F)F)cc(-c2cccs2)nc1SCC(=O)Nc1cccc(C(F)(F)F)c1	–	–
Cc1ccc(CC(=O)Nc2ccc3c(c2)N(C)C(=O)c2ccccc2S3)cc1	–	–
Cc1ccc(S(=O)(=O)/C(=C/Cl)NC(=O)c2ccccc2)cc1	25.1µM	22.4µM
N#CC(C(=O)NC1CCCCC1)c1nc2ccccc2nc1N1CCOCC1 (stereo not drawn)	–	–
CCn1cc2c(n1)-c1c(oc(C(=O)Nc3cccc(C)c3C)c1C)CC2	–	–
CCOc1ccccc1-n1nnnc1SCC(=O)Nc1cc(C)on1	–	–
O=C(CN1C(=O)/C(=C/c2ccccc2)SC1=S)Nc1ncc(Cc2ccccc2)s1	4µM	–
COC(=O)c1ccc(C(C(=O)NC2CCCCC2)N(Cc2ccc(F)cc2)C(=O)Cc2cccs2)cc1 (stereo not drawn)	–	–
Cc1ccc(Cc2nnc3n(-c4ccccc4)nc(C(=O)c4ccccc4)n3c2=O)cc1	25µM	–
O=C(Cc1ccc(Cl)cc1)NCC(c1cccs1)S(=O)(=O)c1ccc(F)cc1 (stereo not drawn)	–	–
Cc1ccn2c(Nc3ccc4c(c3)OCCO4)c(-c3ccc(N(C)C)cc3)nc2c1	–	–
CN1CCc2nc(SCC(=O)Nc3cccc(F)c3)c(C#N)c(-c3cccs3)c2C1	20µM	–
O=c1c(CCc2ccccc2)nc2cncnc2n1-c1ccccc1	–	–
COc1cc(-c2noc(-c3ccc(NCc4ccco4)c([N+](=O)[O-])c3)n2)cc(OC)c1OC	?	–
CCc1nnc(NC(=O)c2ccc(COc3ccccc3)o2)s1	?	–
Cn1nccc1C(=O)Nc1ccn(C23CC4CC(CC(C4)C2)C3)n1	–	–
CC(C)CCN(Cc1ccco1)C(=O)c1cc2c(Cl)nc3ccccc3c2s1	–	–
CCOc1ccc2c(c1)C(c1ccc(C)cc1)=NNC(c1ccc(OC)cc1)=N2	15.8µM	–
CCc1ccc(N2C(=O)CSC23C(=O)N(Cc2cccc(OC)c2)c2ccccc23)cc1 (stereo not drawn)	–	–
SMILES	Cruzain inh noDet	Cruzain Triton
CCCCn1c(=O)[nH]c(=O)c2c1nc(COc1ccc(C#N)cc1)n2CCC	–	–
COc1ccc(Cl)cc1NC(=O)Cn1c(=O)n(Cc2cccs2)c(=O)c2cccnc21	?	–
O=C(Nc1cccc(-c2cn3ccccc3n2)c1)c1cccs1	–	–
CN(C)CCC[C@@H]1c2ccccc2Oc2ccc(C(F)(F)F)cc21	–	–
COc1ccc(N=C2C(=Nc3ccc(OC)cc3)N(c3ccccc3)C(=S)N2C(=O)c2ccc(Cl)cc2)cc1	4µM	–
CCc1ccc(NC(=O)CSc2nc3cc(C(=O)OC)ccc3c(=O)n2Cc2ccco2)cc1	5µM	–
COc1cc(OC)c(NC(=O)NCc2cccn2Cc2ccccc2)cc1Cl	–	–
COC(=O)Cn1c(=NC(=O)c2sc3ccccc3c2Cl)sc2cc(S(N)(=O)=O)ccc21	–	–
Cc1ccc2c(c1)[nH]c1c(=O)n(CCC3=CCCCC3)cnc12	20µM	–
O=C1OCCN1C(=O)[C@H]1[C@H](c2ccc([N+](=O)[O-])cc2)C(c2cccc(Cl)c2)=NN1c1ccccc1	11µM	–
CC1CCc2c(sc(NC(=O)C3c4ccccc4Oc4ccccc43)c2C(N)=O)C1 (stereo not drawn)	25µM	–
COC(=O)c1c(NC(=O)Cc2ccccc2)sc(C)c1C	–	–
